Compounds with a hit are over-represented: about 10% of the library has one in this group of screens.
SARS PLP yeast = qHTS of Yeast-based Assay for SARS-CoV PLP | S. cerevisiae expressing SARS-CoV PLpro, growth rescue | Potency, µM (titrated, usually from 32.9 µM), for the others: at the highest dose activity, positive = growth rescue, most hits filed as activators | 330,000 tested, 0.19% active | AID 485353, 2010; note: potency is the fitted concentration of half-maximal effect; 0% is about no effect; nearly all actives have a fitted effect of over 55% in size
NS1 inh = qHTS Assay for Inhibitors of Influenza NS1 Protein Function | Potency, µM (titrated, usually from 46.1 µM), for inactives: at the top dose activity, positive = more growth | 270,000 tested, 0.4% active; note: potency is the fitted concentration of half-maximal effect; actives are rising curves; nearly all actives have a fitted effect of over 50% in size
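Growth recovery, yeast-based: influenza A NS1 expressed in S. cerevisiae causes slow growth, and suppressors are detected by OD600. The parent strain without NS1 is used as positive control.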
Pf growth 48h = Primary qHTS for delayed death inhibitors of the malarial parasite plastid, 48 hour incubation; Potency, µM (series often up to 28.7 µM), for inactives: at the highest dose activity change, negative = inhibition, usual class: inhibitors; 310,000 tested, 5.9% active; P. falciparum luciferase growth in erythrocytes, 48 h; AID 504832, 2011; active = well fitted inhibition curve with a large enough effect; inconclusive = small, poorly fitted or top-dose-only effect, or another doubt; inactive = no such curve, though single readings can be large or run the other way; note: potency is the fitted concentration of half-maximal effect; % is set by controls: 0 for no effect and ±100 for the full control effect
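In quantitative HTS format, infected erythrocytes bearing luciferase-reporter parasites were treated for a single generation at 37 C. Luminescence after adding detection reagent served as the growth measure.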
Pf growth 96h = Primary qHTS for delayed death inhibitors of the malarial parasite plastid, 96 hour incubation. P. falciparum luciferase reporter growth, 96 h. Potency, µM (titrated, usually from 28.7 µM), for inactives: at the top dose activity change, negative = inhibition, usual class: inhibitors. 320,000 tested, 6.9% active. AID 504834, 2011; active = well fitted inhibition curve with a large enough effect; inconclusive = small, poorly fitted or top-dose-only effect, or another doubt; inactive = no such curve, though single readings can be large or run the other way; note: potency is the fitted concentration of half-maximal effect; % is set by controls: 0 for no effect and ±100 for the full control effect
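Two-generation exposure (96 h) targets delayed-death phenotype. Reporter parasites carrying integrated firefly luciferase, in red cells at 2% hematocrit and 0.05% parasitemia final, kept at 37 C, 5% CO2; luminescence loss indicates inhibition.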
Flu NS1 inh = Assay for Inhibitors of Influenza NS1 Protein Function: Hit Validation; shares compounds with NS1 inh; influenza NS1 function cell assay, 15-point titration; activity change, negative = inhibition, % at 32.9 µM; 1,400 tested, under 10 active; AID 492980, 2010; note: 0% is about no effect
PR8 titer = Assay for Inhibitors of Influenza NS1 Protein Function: Influenza virus replication assay in MDCK cells infected with virus A/PR/8/34; shares compounds with NS1 inh; virus titer (log TCID50), log10 TCID50 at 5 µM; 95 tested, 30% active; MDCK infected influenza A/PR/8/34, virus titer TCID50; stronger effect = lower value; call rule not given here
* hit, by the source's call; ? = inconclusive; . = no result shown. Unless noted, calls come from the whole dose curve.

SMILES	SARS PLP yeast	NS1 inh	Pf growth 48h	Pf growth 96h	Flu NS1 inh	others
CC(=O)O[C@]1(C(C)=O)CCC2C3CCC4=CC(=O)CCC4(C)C3(F)C(O)CC21C (some centres not stated)	.	.	-26.0%	?	.
COc1ccc(-c2nc(=S)c3c([nH]2)Oc2ccc(C)cc2C3)cc1O	13.1%	10µM*	-1.4%	?	-5.7
CC(C)Sc1nc2[nH]ncc2c(=O)[nH]1	0.3%	-1.8%	-9.2%	27.3%	.
CN(Cc1ccccc1)C(=O)COC(=O)c1ccccc1NS(=O)(=O)c1cccc(N)c1	-2.4%	22.4µM*	?	-90.3%	1.1
Oc1ccc2ccccc2c1-c1sc(Nc2ccccc2)n[n+]1-c1ccc(F)cc1	7.2%	?	?	?	-26.2
CCN(CC)CCN=Cc1c(O)n(CCc2ccccc2)c(=O)[nH]c1=O	14.1%	?	-11.7%	29.4%	.
COC(=O)C1=C(C)NC(=O)NC1c1ccc2c(c1)OCO2 (configuration not stated)	1.6%	0.6%	25.4%	?	.
Cc1sc2ncnc(SCC(=O)c3ccc(Cl)s3)c2c1C	6.5%	7.08µM*	46.0%	63.8%	3.8
CCn1nc(C(=O)NNS(=O)(=O)c2ccc(C)cc2)c2ccccc2c1=O	12.0%	.	.	.	.
Cc1ccc(CC(=O)N/N=C/c2ccc(OC(=O)c3ccc([N+](=O)[O-])cc3)cc2)cc1	-4.4%	12.2%	-4.1%	?	.
O=S(=O)(Nc1cccc(-c2cn3cccnc3n2)c1)c1ccc(-c2ccccc2)cc1	-1.3%	11.2µM*	20.1%	82.1%	23.5
CCn1c(SCC(=O)NC2CCCC2)nnc1C(C)NC(=O)c1ccccc1Br (configuration not stated)	0.0%	-1.8%	-2.9%	?	.
CCN=C1SC(CC(=O)Nc2ccc(N3CCOCC3)cc2)C(=O)N1CC (configuration not stated)	-6.2%	-7.9%	-0.3%	.	.
COc1ccc2cc(C(c3nnnn3CCc3ccccc3)N3CCCC(C)C3)c(=O)[nH]c2c1 (configuration not stated)	-8.5%	-23.9%	?	-21.7%	.
Cc1ccc(-c2noc(C3CCCN(C(=O)c4ccccc4Br)C3)n2)o1 (configuration not stated)	-2.2%	?	?	0.9%	-10.1
NNC(=O)c1oc2nc(-c3ccccc3)cc(-c3ccccc3)c2c1N	1.0%	10µM*	.	?	23.4
O=C(NN=C1CCCC1)c1ccccc1[N+](=O)[O-]	3.8%	?	-10.8%	?	10.5
COc1ccccc1CNC(=O)c1cc(-c2ccccc2)nn1Cc1cc(C)no1	4.1%	.	?	?	.
CC(C)(C)NC(=O)Cn1nnnc1-c1nonc1N	1.9%	?	14.8%	-22.0%	18.8
O=C(NCCCN1CCCC1=O)c1ccc2c(c1)NC(=O)c1ccccc1S2	2.6%	5.0%	.	-13.4%	.
CC(C)N1C(=O)C(=O)N(CC(=O)N2c3ccccc3NC(=O)CC2C)C1=O (configuration not stated)	1.6%	.	-6.4%	7.9%	.
Cc1ccc(S(=O)(=O)N2CCCCC2)cc1C(=O)N(C)CC(=O)Nc1ccc(Cl)c(C(F)(F)F)c1	-1.6%	10µM*	?	?	-14.1
Cc1ccc(C2CC(c3ccccc3)=NN2C(=O)CSc2nnc(-c3ccncc3)n2C)o1 (configuration not stated)	-3.1%	-7.5%	?	?	.
CC(C)(C)OC(=O)CNC(=O)c1[nH]cnc1C(=O)NC(c1ccccc1)c1ccccc1	1.9%	14.1µM*	?	?	-24.8
CCOc1ccc(NC(=O)c2c(NC(=O)CNCCN3CCOCC3)sc3c2CCC3)cc1	3.0%	2.82µM*	0.329µM*	6.1%	-17.5
SMILES	SARS PLP yeast	NS1 inh	Pf growth 48h	Pf growth 96h	Flu NS1 inh	others
Cc1cnc(CNC(=O)c2ccc3oc(Cc4ccc(Cl)cc4)nc3c2)cn1	-0.3%	-23.4%	-17.6%	?	.
O=C(Nc1ccc2c(c1)CCC2)c1cc(S(=O)(=O)Nc2ccc(F)cc2)c(Cl)cc1Cl	-9.2%	14.1µM*	-13.4%	?	26.5	PR8 titer=8
Cc1cc(NC(=O)c2cc(-c3ccccc3C)nc3ccccc23)no1	15.5%	8.5%	?	?	.
CCc1cc(C(=O)N(CC)CC(=O)Nc2ccc(OC)cc2)sc1C	-1.3%	.	?	?	.
CC(CC(C)C(=O)N1CCOCCN(C(=O)C(C)CC(C)C(=O)O)CCOCC1)C(=O)O (configuration not stated)	4.4%	-48.2%	22.0%	.	.
CCc1ccc(N2C(=O)NC(=O)/C(=C\C=C\c3ccco3)C2=O)cc1	0.1%	11.2µM*	19.7%	-1.4%	11.2
NC(=O)c1nn(-c2ccccc2)nc1NC(=O)CN1CCCC1	1.4%	-5.2%	-0.7%	-0.4%	.
O=C(CCN1CCCCO1)N1CCCC(Nc2cccc(F)c2)C1 (configuration not stated)	-4.9%	6.8%	37.6%	?	.
COc1cc(C)cc(C(=O)O)c1C1=C(O)c2cccc(O)c2C(=O)C1=O	-0.1%	6.0%	3.3%	21.2%	.
Cc1ccc(S(=O)(=O)CCC(=O)OCC(=O)N2CC(=O)Nc3ccccc32)cc1	14.0%	?	-19.4%	-9.0%	-4.7
O=C(COC(=O)c1ccccc1O)NC(=O)NCc1ccccc1	-5.0%	.	10.6%	32.1%	.
COc1cccc(-n2nnnc2SCC(=O)NCCc2ccccc2)c1	-1.1%	-13.0%	21.0%	-6.5%	.
CC(=O)c1cccc(NS(=O)(=O)c2ccc(N/C=C/C(=O)c3ccc(F)cc3)cc2)c1	4.0%	?	?	?	-19.9
O=C(NCc1ccncc1)C1CCN(S(=O)(=O)c2ccc(Cl)c(C(F)(F)F)c2)CC1	3.7%	.	?	-7.4%	.
CCOC(=O)c1ccc(NC(=O)c2nc[nH]c2C(=O)N[C@@H](C)C(=O)OC(C)(C)C)cc1	0.8%	10.2%	?	?	.
O=C(CCSc1ccc(Cl)cc1)NC1CCCCC1	-3.5%	?	?	0.6%	-1.2
COc1ccc(NS(=O)(=O)c2ccc(N3CCCC3)c(NC(=S)Nc3ccc(SC(F)F)cc3)c2)cc1	-25.8%	8.91µM*	?	13.1µM*	?
Cc1nn(-c2ccccc2)c2[nH]c(=O)c(CNCc3ccc4c(c3)OCO4)cc12	-1.2%	7.94µM*	4.65µM*	8.6%	6.8
Cc1ccc(S(=O)(=O)c2nc(-c3cccs3)oc2N2CCC(C(N)=O)CC2)cc1	0.9%	.	.	.	.
O=C(CN1CC[n+]2c(-c3cccs3)csc21)c1ccc(Br)cc1	-11.4%	4.47µM*	13.1µM*	49.0%	27.4

Screening data (PubChem)
